Results taken from publication PMC5540273 (PLoS ONE, 2017).
Like-named read-outs stand apart in the source and are kept apart here.

Key:
FGFR1 = details: concentration: 1 μM, replicates: in singlicate; n = 1
FGFR2 = details: concentration: 1 μM, replicates: in singlicate; n = 1
FGFR3 = details: concentration: 1 μM, replicates: in singlicate; n = 1
FGFR4 = details: concentration: 1 μM, replicates: in singlicate; n = 1
FGR = details: concentration: 1 μM, replicates: in singlicate; n = 1
FLT1 = details: concentration: 1 μM, replicates: in singlicate; n = 1
FLT3-autoinhibited = details: concentration: 1 μM, replicates: in singlicate; n = 1
FLT3 = details: concentration: 1 μM, replicates: in singlicate; n = 1
FLT4 = details: concentration: 1 μM, replicates: in singlicate; n = 1
FRK = details: concentration: 1 μM, replicates: in singlicate; n = 1
FYN = details: concentration: 1 μM, replicates: in singlicate; n = 1
GAK = details: concentration: 1 μM, replicates: in singlicate; n = 1
GCN2(Kin.Dom.2,S808G) = system: T1, GCN2(Kin.Dom.2,S808G); details: concentration: 1 μM, replicates: in singlicate; n = 1
T1 construct: gene EIF2AK4

GRK1 = details: concentration: 1 μM, replicates: in singlicate; n = 1
GRK2 = system: T2, GRK2; details: concentration: 1 μM, replicates: in singlicate; n = 1
T2 construct: gene ADRBK1

GRK3 = system: T3, GRK3; details: concentration: 1 μM, replicates: in singlicate; n = 1
T3 construct: gene ADRBK2

GRK4 = details: concentration: 1 μM, replicates: in singlicate; n = 1
GRK7 = details: concentration: 1 μM, replicates: in singlicate; n = 1
GSK3A = details: concentration: 1 μM, replicates: in singlicate; n = 1
GSK3B = details: n = 1
[1] = concentration: 1 μM, replicates: in singlicate
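Note: KINOMEscan kinase panel screen.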

In the case of `O=C(Nc1n[nH]c2nc(-c3ccc(O)cc3)ccc12)C1CC1` [SB-710363], the “%Inh” value (FGFR1) is reported as 0%, the “%Inh” value (FGFR2) is reported as 0% and the “%Inh” value (FGFR3) is reported as 0%. For the same compound, the “%Inh” value (FGFR4) was 0%, the “%Inh” value (FGR) was 11% and the “%Inh” value (FLT1) was 16%. The “%Inh” value (FLT3-autoinhibited) was 18%, the “%Inh” value (FLT3) was 82% and the “%Inh” value (FLT4) was 0%. The “%Inh” value (FRK) was 0%, the “%Inh” value (FYN) was 0% and the “%Inh” value (GAK) was 8%. The “%Inh” value (GCN2(Kin.Dom.2,S808G)) was 0%, the “%Inh” value (GRK1) was 34% and the “%Inh” value (GRK2) was 0%. The “%Inh” value (GRK3) was 16%, the “%Inh” value (GRK4) was 20% and the “%Inh” value (GRK7) was 13%. For the same compound, the “%Inh” value (GSK3A) was 98.8% and the “%Inh” value (GSK3B; 1 µM) was 95.6%.
In the case of `Cn1cc(-c2ccc3c(c2)CCN3C(=O)Cc2cccc(F)c2)c2c(N)ncnc21` [GSK2603358], the “%Inh” value (FGFR1) is reported as 0%, the “%Inh” value (FGFR2) is reported as 0% and the “%Inh” value (FGFR3) is reported as 0%. For the same compound, the “%Inh” value (FGFR4) was 0%, the “%Inh” value (FGR) was 46% and the “%Inh” value (FLT1) was 63%. For the same compound, the “%Inh” value (FLT3-autoinhibited) was 0%, the “%Inh” value (FLT3) was 66% and the “%Inh” value (FLT4) was 6%. For the same compound, the “%Inh” value (FRK) was 0%, the “%Inh” value (FYN) was 0% and the “%Inh” value (GAK) was 16%. For the same compound, the “%Inh” value (GCN2(Kin.Dom.2,S808G)) was 33%, the “%Inh” value (GRK1) was 0% and the “%Inh” value (GRK2) was 0%. For the same compound, the “%Inh” value (GRK3) was 36%, the “%Inh” value (GRK4) was 0% and the “%Inh” value (GRK7) was 0%. For the same compound, the “%Inh” value (GSK3A) was 4% and the “%Inh” value (GSK3B; [1]) was 12%.
In the case of `COC(=O)Nc1nc2cc(Oc3ccc(NC(=O)Nc4cc(C(F)(F)F)ccc4F)cn3)ccc2[nH]1.Cl.Cl` [GW681170], the “%Inh” value (FGFR1) is reported as 7%, the “%Inh” value (FGFR2) is reported as 0% and the “%Inh” value (FGFR3) is reported as 4%. The “%Inh” value (FGFR4) was 3%, the “%Inh” value (FGR) was 15% and the “%Inh” value (FLT1) was 94.1%. The “%Inh” value (FLT3-autoinhibited) was 40%, the “%Inh” value (FLT3) was 99.1% and the “%Inh” value (FLT4) was 79%. The “%Inh” value (FRK) was 55%, the “%Inh” value (FYN) was 41% and the “%Inh” value (GAK) was 5%. The “%Inh” value (GCN2(Kin.Dom.2,S808G)) was 0%, the “%Inh” value (GRK1) was 0% and the “%Inh” value (GRK2) was 0%. For the same compound, the “%Inh” value (GRK3) was 0%, the “%Inh” value (GRK4) was 0% and the “%Inh” value (GRK7) was 0%. The “%Inh” value (GSK3A) was 0% and the “%Inh” value (GSK3B; [1]) was 8%.
With `NCCCC(NC(=O)c1cc(Br)c(-c2ccnc3[nH]ccc23)s1)c1ccccc1.O=C(O)C(F)(F)F.O=C(O)C(F)(F)F` (stereo not shown) [GSK1287544] the “%Inh” value (FGFR1) was 52%, the “%Inh” value (FGFR2) was 16% and the “%Inh” value (FGFR3) was 30%. The “%Inh” value (FGFR4) was 18%, the “%Inh” value (FGR) was 24% and the “%Inh” value (FLT1) was 60%. The “%Inh” value (FLT3-autoinhibited) was 6%, the “%Inh” value (FLT3) was 83% and the “%Inh” value (FLT4) was 38%. For the same compound, the “%Inh” value (FRK) was 2%, the “%Inh” value (FYN) was 2% and the “%Inh” value (GAK) was 23%. For the same compound, the “%Inh” value (GCN2(Kin.Dom.2,S808G)) was 7%, the “%Inh” value (GRK1) was 68% and the “%Inh” value (GRK2) was 75%. The “%Inh” value (GRK3) was 85%, the “%Inh” value (GRK4) was 57% and the “%Inh” value (GRK7) was 83%. The “%Inh” value (GSK3A) was 0% and the “%Inh” value (GSK3B; [1]) was 15%.
With `COc1cc(Nc2nccc(N3CCC(NC(=O)c4cc5ccccc5s4)C3)n2)cc(OC)c1OC` (stereo not shown) [GSK1379760] the “%Inh” value (FGFR1) was 0%, the “%Inh” value (FGFR2) was 0% and the “%Inh” value (FGFR3) was 18%. The “%Inh” value (FGFR4) was 0%, the “%Inh” value (FGR) was 23% and the “%Inh” value (FLT1) was 36%. For the same compound, the “%Inh” value (FLT3-autoinhibited) was 3%, the “%Inh” value (FLT3) was 33% and the “%Inh” value (FLT4) was 26%. The “%Inh” value (FRK) was 9%, the “%Inh” value (FYN) was 8% and the “%Inh” value (GAK) was 27%. For the same compound, the “%Inh” value (GCN2(Kin.Dom.2,S808G)) was 4%, the “%Inh” value (GRK1) was 0% and the “%Inh” value (GRK2) was 0%. The “%Inh” value (GRK3) was 17%, the “%Inh” value (GRK4) was 19% and the “%Inh” value (GRK7) was 0%. For the same compound, the “%Inh” value (GSK3A) was 0% and the “%Inh” value (GSK3B; [1]) was 4%.
